# Among all 130,000 compounds or so, about 1,900 (1.5%) were called active. Not shown: some 5% with an inconclusive outcome. Calls come from the whole dose curve; as a rule, active = well fitted cell-killing curve with a large enough effect; inconclusive = small, poorly fitted or top-dose-only effect; inactive = no such curve, though single readings can be large or run the other way. The sample as a whole holds a higher share of actives than the screen did.
# Experiment: qHTS Screen for Compounds that Selectively Target Cancer Cells with p53 Mutations: Cytotoxicity of p53ts Cells at the Nonpermissive Temperature; note: nearly all actives have a fitted effect of over 55% in size
# Details: H1299-p53A138V viability at 39C, ATP luminescence, 24 h; series mostly up to 46.1 µM; activity change, negative = cell killing: at the top concentration
# Excerpt: NIH Chemical Genomics Center [NCGC] NIH Molecular Libraries Screening Centers Network [MLSCN] MLSCN Grant: 1 X01 MH079844-01 Assay Submitter (PI): Dr. SUN, YI, University of Michigan NCGC Assay Overview: Synthetic Lethal Screen for Compounds to Kill Cancer Cells with p53 Mutation. Tumor suppressor gene p53 serves as a major cellular barrier against tumorigenesis. […] The goal of this screening is to identify small molecule probes that selectively kill cancer cells with mutations in p53. This screening was carried out using two lines of H1299 lung cancer cells. The H1299-p53 A138V line express a temperature sensitive p53 mutant (p53ts) in which the mutant p53 protein (A138V) is in the mutant confirmation when grown at 39C (the nonpermissive temperature) and in the wild type conformation when grown at 32C (the permissive temperature). A H1299-neo line (p53 null) grown at both 39C and 32C were used as counter-screens to filter out false positive associated with temperature shifting. The small molecular compounds that selectively target mutant p53-containing cancer cells were selected as candidate probes for further study. A cytotoxicity assay based on the measurement of ATP contents in cells was used in this screen. Concentration-responses of all the compounds in the library collection were determined in qHTS using the cell lines and temperature conditions as above.
# NCGC Assay Protocol Summary: Both the H1299-p53A138V and H1299-neo cell lines were provided by Dr.Yi Sun, a PI at the University Michigan. The cells were maintained and cultured at 37C. The resuspended frozen cells were used to plate the cells in the 1536-well assay plates at a density of 600 cells per well in 5 ul medium. The assay plates with the cells were incubated at 37C for 16 to 30 hours before the experiments. The library compounds in DMSO solution were added to the cells in assay plates and incubated 24 hours at 39C (for mutant p53 conformation) or 32C (for normal p53 conformation as control). An ATP_lite assay kit (PerkinElmer) was used to determine the cell viability. Tomaxifen (100uM) was used as the positive control for cell killing. Data were normalized to the controls for basal activity (DMSO only) and 100% killing (100uM tamoxifen). AC50 values were determined from concentration-response data modeled with the standard Hill equation. P53 assay protocol: 1. Reagent; 5 uL H1299-p53A138V or H1299-neo cell cells/well 2. Time; overnight; 37C incubation 3. Compounds; 23 nL; 5.9 nM to 46 uM 4. Controls; 23 nL; Tamoxifen 100 uM 5. Time; 24 hr; 39C incubation 6. Reagent; 3 uL; ATP_Lite reagent 7. Time; 20 min; Room Temperature 8. Detection; Luminescence; Viewlux plate reader Keywords: p53, synthetic lethal, cancer, cell viability, cytotoxicity, H1299 cell line, luminescence, MLSMR, MLSCN, NIH Roadmap, qHTS, NCGC
# % is set by controls: 0 for no effect and ±100 for the full control effect; potency is the fitted concentration of half-maximal effect.
Structure (SMILES),Potency,"activity change, negative = cell killing"
C[C@]12CC[C@H](O)C[C@@H]1CC[C@H]1[C@H]2CC[C@]2(C)C(=O)CC[C@@H]12,inactive,–
CC(=O)OC1C2CCC3C1(CC(O)[C@@]1(O)[C@@H](CC(O)C1(C)C)[C@]3(C)O)C[C@@]2(C)O (stereo not given in full),–,-10.4% (inactive)
Fc1ccc(C(OCCN2CCN(C/C=C\c3ccccc3)CC2)c2ccc(F)cc2)cc1,31.6 µM (active),–
C[C@@]1([C@@H](NP(=O)(c2ccccc2)c2ccccc2)c2ccccc2)C[C@H]1CCO,–,-4.77% (inactive)
Cc1cccc(Cn2cccc(C(=O)Nc3ccc4c(c3)OCCO4)c2=O)c1,–,-14.4% (inactive)
C/C(=C\C=C/[C@@H](C)C(=O)O)[C@H]1CN[C@H](C(=O)O)[C@@H]1CC(=O)O,–,-2.1% (inactive)
CN1C2CC3CC1C(O3)C2O (stereo not given),–,9.45% (inactive)
COc1ccc(C2Oc3c(I)c(OC)cc(OC)c3CC2O)cc1OC (stereo not given),–,-12.1% (inactive)
Cc1nnc(NC(=O)c2cccn(Cc3cccc(F)c3)c2=O)s1,–,-3.63% (inactive)
CC(C)(c1ccc(OC[C@@H]2CO2)cc1)c1ccc(OC[C@H]2CO2)cc1,12.6 µM (active),–
Clc1ccc([C@@H]2C[C@H]3CC[C@@H]2N3)cn1,–,-3.71% (inactive)
O=C1C2CCN(CC2)C1(CO)CO,inactive,–
COc1cc(C(c2c(O)c3ccccc3oc2=O)c2c(C)n(C)n(-c3ccccc3)c2=O)ccc1O (stereo not given),–,21.9% (inactive)
C[C@@]12CCC3C(CC[C@@H]4CC(O)CC[C@@]34C)C1CCC2O (stereo not given in full),–,7.74% (inactive)
CCC(C)C(=O)O[C@@H]1C[C@@]2(C)C(c3ccoc3)OC(=O)CC23OC2(C)O[C@@]14[C@@]1(C)C(CC(=O)OC)C5(C)CC1(O)C(O)(C5OC(=O)C1(C)OC1C)C(OC(C)=O)[C@@]34O2 (stereo not given in full),–,0.427% (inactive)
CN(C)C(=O)Oc1cc(OC(=O)N(C)C)cc(C(O)CNC(C)(C)C)c1 (stereo not given),–,-8.98% (inactive)
NCCc1c[nH]c2ccc(O)cc12,inactive,–
Cc1ccc(N2C(=O)NC(=O)C(CCc3ccncc3)(Cc3cccc(Cl)c3Cl)C2=O)cc1 (stereo not given),–,31.4% (inactive)
CC[C@@H]1CN2CC[C@@H]1C[C@H]2[C@H](O)c1ccnc2ccc(OC)cc12,–,-2.09% (inactive)
O=C(NC(c1ccc(Cl)cc1)P(=O)(Oc1ccccc1)Oc1ccccc1)OCc1ccccc1 (stereo not given),–,10.7% (inactive)

Structure (SMILES),Potency,"activity change, negative = cell killing"
CCCCN1C2CCC1CC(OC(c1ccc(F)cc1)c1ccc(F)cc1)C2 (stereo not given),12.6 µM (active),–
CC(C)(Cc1c[nH]c2ccc(Cl)cc12)NCCOc1ccccc1OCC1CC1,25.1 µM (active),–
CCN1C[C@]2(C)CC[C@H](O)[C@@]34[C@@H]5CC6[C@@H](OC)C[C@@](O)([C@@H]5[C@@H]6O)[C@H](C[C@@H]23)[C@H]14,–,1.08% [at 20.6 µM] (inactive)
Cn1c(O)c(C=NCCN2CCNCC2)c(=O)n(C)c1=O,–,22.6% (inactive)
Cc1ccc(-n2c(/C=C/c3cccc(C(F)(F)F)c3)nc3ccccc3c2=O)cc1,–,-23.3% (inactive)
CC[C@@](O)(C(=O)O)c1cc2n(c(=O)c1CO)Cc1cc3ccccc3nc1-2,–,11.1% [at 9.22 µM] (inactive)
Cn1cc(/C=C/c2nc3ccccc3c(=O)n2-c2ccccc2)c2ccccc21,–,1.73% (inactive)
c1csc(CN2CC3(CCNCC3)C2)n1,–,7% (inactive)
Clc1ccc(C(c2ccc(Cl)cc2)n2cc[n+](C[C@@H](OCc3ccc(Cl)cc3Cl)c3ccc(Cl)cc3Cl)c2)cc1,15.8 µM (active),–
CCN(CC)CCn1ncc2c(N)ncnc21,–,-0.868% [at 9.22 µM] (inactive)
CC(C)(O)/C=C\C(=O)[C@](C)(O)[C@H]1[C@H](O)C[C@]2(C)[C@@H]3CC=C4[C@@H](C=C(O)C(=O)C4(C)C)[C@]3(C)C(=O)C[C@@]12C,–,-1.33% [at 9.22 µM] (inactive)
COc1cc2c(cc1OC)[C@@H]1C(=O)c3ccc(O)c(CC=C(C)C)c3OC1CO2 (stereo not given in full),–,-2.98% (inactive)
C=CCSSCC=C,–,-2.47% (inactive)
O=C(Nc1ccc(Cl)cc1C(=O)c1ccccc1)c1cc(Cl)cc(Cl)c1,–,-11.9% (inactive)
O=C(N/N=C/c1c(O)n(Cc2ccccc2)c(=O)[nH]c1=O)c1ccccc1,–,-16% (inactive)
CC1=CC(=O)C2=C(C)C[C@H](O)[C@H]3[C@H](C)C(=O)O[C@@H]3C12 (stereo not given in full),–,3.03% (inactive)
COc1ccc(NC(=O)Nc2cccc3cccnc23)cc1,15.8 µM (active),–
CCN(CC)c1ccc(C2C(C(N)=O)=C(C)Nc3nc(SCc4ccccc4)nn32)cc1 (stereo not given),–,26.9% (inactive)
CC(C)Oc1ccc(NC(=O)c2cc3ccccc3o2)cc1,6.31 µM (active),–
N#Cc1c(Cl)c(Cl)c(Cl)c(C#N)c1Cl,6.31 µM (active),–

# From PubChem BioAssay AID902 (National Center for Advancing Translational Sciences (NCATS), 2007)
